Sampled rows, rich in hits. Any-hit rate of the full collection: about 5.9%.
Rtt109 HAT inh: blocks Candida albicans Rtt109/Vps75 acetyltransferase activity; Q5AAJ8; inhibition, % at 34.9 µM; purified Rtt109/Vps75, ThioGlo CoA-SH fluorescence, 4 h; hit rate 0.16% among 330,000;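 active means inhibition of at least 50% in every replicate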
Target sequence (Q5AAJ8 whole entry, looked up): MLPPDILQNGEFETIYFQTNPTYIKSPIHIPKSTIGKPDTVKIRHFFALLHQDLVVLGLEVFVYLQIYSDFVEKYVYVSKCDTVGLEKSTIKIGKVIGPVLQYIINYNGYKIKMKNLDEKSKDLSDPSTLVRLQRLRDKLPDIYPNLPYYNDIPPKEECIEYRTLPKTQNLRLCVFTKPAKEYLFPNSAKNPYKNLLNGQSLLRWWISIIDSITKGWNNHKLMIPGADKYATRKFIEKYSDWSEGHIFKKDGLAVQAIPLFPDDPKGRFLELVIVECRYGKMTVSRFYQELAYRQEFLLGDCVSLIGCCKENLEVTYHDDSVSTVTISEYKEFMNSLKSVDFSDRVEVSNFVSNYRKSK
rCAG RNA binder: binds r(CAG) RNA repeats; hit rate 1.3% among 370,000; inhibition, % at 3 µM; r(CAG) RNA repeat, TO-PRO-1 dye displacement fluorescence; AID 651821;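 active means inhibition above the plate cutoff, the mean of all test compounds on that plate plus 3 SD, cut at about 35% in these data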;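 further: higher means more dye released from RNA so lower well fluorescence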
LANA-H2B inh: blocks KSHV LANA binding to histone H2A/H2B. cell-free LANA-H2A/H2B peptide, fluorescence polarization. inhibition, % (concentration not given with the values). hit rate 0.6% among 320,000. AID 2629. Q9QR71; in the data active means inhibition mostly above about 10%, no sharp cut-off; inactive means mostly below about 6.7%
ABHD5-PLIN5 inh: inhibitors of human ABHD5-perilipin-5 interaction | Q00G26+Q8WTS1 | Split G. princeps luciferase complementation, luminescence, 4 h | inhibition, % at 4 µM | hit rate 0.78% among 360,000 | AID 602281;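 active means inhibition above the mean inhibition across every tested compound plus 3 SD, cut at about 22% in these data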
ALR inh: blocks human ALR sulfhydryl oxidase activity | P55789 | purified ALR, DTT oxidation, H2O2 HRP-luminol luminescence | inhibition, % (concentration not given with the values) | hit rate 3.8% among 290,000 | AID 485317;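 active means mean replicate inhibition above about 79%, with every replicate also reaching it, limit read from the data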
Target sequence (P55789 whole entry, looked up): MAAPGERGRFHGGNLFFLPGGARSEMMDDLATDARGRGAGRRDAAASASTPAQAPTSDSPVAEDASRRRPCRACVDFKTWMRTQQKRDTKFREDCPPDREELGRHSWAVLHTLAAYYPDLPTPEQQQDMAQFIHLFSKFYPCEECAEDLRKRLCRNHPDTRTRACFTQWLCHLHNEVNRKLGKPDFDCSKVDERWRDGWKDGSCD
PRMT1 FP inh: blocks human protein arginine methyltransferase 1; Q99873; recombinant PRMT1, activity-based probe fluorescence polarization; inhibition, % at 2.79 µM; hit rate 1.3% among 370,000; AID 652257;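 active means inhibition above about 21% made by adding two undisclosed values, limit read from the data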
A number is an active result; n = inactive; x = not tested or not shown; ! = not active in a repeat.

SMILES | Rtt109 HAT inh | rCAG RNA binder | LANA-H2B inh | ABHD5-PLIN5 inh | ALR inh | PRMT1 FP inh
CC1CN(C(=O)C(C)Sc2nc3ccccc3s2)CC(C)O1 (stereo not given) | n | n | n | n | 99 | n
CCC(C)NC(=O)c1ccc(NS(=O)(=O)c2ccc3[nH]c(=O)[nH]c3c2)cc1 (stereo not given) | n | n | n | n | n | n
CN1CCCC1CCNc1ccc2sc3ccccc3c(=O)c2c1 (stereo not given) | n | n | n | n | 97.8 | n
CCN(CC)c1ccc(NC(=O)/C=C\c2ccccc2Cl)cc1 | n | n | n | n | n | n
S=C(SCc1cc(Cl)cc2c1OCOC2)N1CCSCC1 | x | n | x | x | x | n
O=C(Cc1cn(Cc2ccccc2)c2ccccc12)Nc1ccc(Nc2cccnc2)cc1 | x | n | x | x | x | n
Cc1cccc(NC(=O)CSc2ccc3nnc(-c4cccnc4)n3n2)c1 | n | n | 13.2 | n | n | n
CN(Cc1cc(=O)n2ccsc2n1)c1ccccc1 | n | n | n | n | 98 | n
CCOc1cccc2sc(N(CCCN(C)C)C(=O)c3ccc(S(=O)(=O)N(C)Cc4ccccc4)cc3)nc12 | n | n | n | n | n | n
CCCn1cc(S(=O)(=O)CC(=O)NC2CCCCC2)c2ccccc21 | 50.9 | n | n | n | n | n
CC(=O)C1=C(O)C(=O)N(c2ccc(O)cc2)C1c1ccc(Cl)cc1 (stereo not given) | n | n | n | n | 81 | n
Cc1cccc(OCC(=O)Nc2cccc(C(=O)NCC(C)C)c2)c1 | n | n | n | n | n | n
Cc1ccc(NC(=S)NCCCN2CCOCC2)cc1C | n | n | n | n | 98 | n
CCOC(=O)[C@]12CCCC=C1N(Cc1ccc(OC)cc1)C(=O)[C@@H]2CC(=O)N1CCC(c2ccccc2)CC1 | x | n | x | x | x | n
CN(C(=O)c1cccc(NC(=O)Cc2cccc(NC(=O)C3CCN(C(=O)CCc4ccccc4)CC3)c2)c1)C1CC1 | n | n | x | n | x | n
COc1ccc(NC(=O)/C(C#N)=C/c2ccc(Br)o2)cc1 | n | n | n | n | n | n
O=C(O)c1ccc(NCc2cccs2)cc1 | n | n | n | n | n | n
Nc1ccc2nc(SCc3cccc(F)c3)sc2c1 | n | n | n | n | 98.9 | n
N=c1oc2ccccc2cc1-c1nc2ccccc2c(=O)[nH]1 | n | n | n | n | 93.7 | n
CCCS(=O)(=O)NC(=O)C1(C)CCCN(C(=O)c2oc3ccccc3c2C)C1 (stereo not given) | x | n | x | n | x | n
CN(C)S(=O)(=O)n1cc(/C=C(\NC(=O)c2ccccc2)C(=O)N2CCCC2)c2ccccc21 | 73.7 | n | n | n | x | n
CCc1cc(-c2[nH]ncc2-c2ccc(OC)cc2)c(O)cc1O | n | n | n | n | n | n
CCc1ccc(OCc2cccc(C(=O)N/N=C\c3cnn(C)c3C)c2)cc1 | n | n | x | n | x | n
Cc1ccc(S(=O)(=O)NCC(=O)N2CCN(c3ccccn3)CC2)s1 | x | n | x | x | x | n
Cc1ccc(SC(=O)c2c([N+](=O)[O-])c(C)nn2C)cc1 | n | n | n | n | x | n
SMILES | Rtt109 HAT inh | rCAG RNA binder | LANA-H2B inh | ABHD5-PLIN5 inh | ALR inh | PRMT1 FP inh
Cc1ccc(Cl)cc1-c1cc(C(=O)NCC2CCCCC2)[nH]n1 | x | n | x | n | x | n
CCOc1cc(/C=C/c2nc3cc(C)c(C)cc3s2)ccc1OCC(=O)N1CCOCC1 | n | n | n | n | x | n
O=C(/C=C/c1ccccc1)CC(=O)c1ccccc1 | n | n | x | n | x | n
C[C@@H]1OCN(C)[C@H]2C[C@H]3c4[nH]c5cccc(-c6ccccc6)c5c4CCN3C[C@@H]12 | x | n | x | x | x | n
NC(=O)c1ccc(NS(=O)(=O)c2ccc(S(=O)(=O)N3CCCC3)cc2)cc1 | x | n | x | n | x | n
CC(C)(C)OC(=O)N[C@@H](Cc1ccccc1)c1nnc(S(=O)(=O)Cc2cccc(F)c2)o1 | x | x | n | x | n | x
COc1cc(/C=C/C(=O)OCC(=O)NCc2ccc(F)cc2)ccc1O | n | n | n | n | x | n
Cc1ccc(C(=O)NCCc2sc(C)nc2C)cc1 | n | n | n | n | n | 23
Cc1cccc(C(=O)NC(=S)NNC(=O)c2ccc(Cl)cc2)c1 | n | n | n | n | 96 | n
O=C(Cc1c[nH]c2ccccc12)Nc1ccc(Nc2cccnc2)c(-c2cccc(Cl)c2)c1 | x | n | x | x | x | n
CN(C)c1ccc(/C=C/c2nnnn2-c2ccccc2)cc1 | n | n | n | n | 99 | n
Fc1ccc(C2CC(c3ccco3)=NN2c2ccccc2)cc1 (stereo not given) | n | n | n | n | n | n
CC1C(=O)N(Cc2cn(Cc3ccco3)nn2)CCS(=O)(=O)N1Cc1ccc(-c2ccc(Cl)c(Cl)c2)cc1 (stereo not given) | x | n | x | n | x | n
CCCC1=C(C(=O)OCC)C(c2ccco2)n2ncnc2N1 (stereo not given) | n | n | n | n | n | n
CC(=O)c1cccc(NC(=O)CSc2nc(=O)n(Cc3ccccn3)c3c2CCC3)c1 | n | n | n | n | 99 | n
CN(CCc1ccccn1)C(=O)CC1C(=O)NCCN1Cc1ccccc1C(F)(F)F (stereo not given) | n | n | n | n | n | n
O=C(Nc1ccc(Cl)cc1)N[C@@H]1CC[C@H](CCNS(=O)(=O)c2ccccc2F)O[C@@H]1CO | x | n | x | n | x | n
Cc1nonc1OCCn1c([N+](=O)[O-])cnc1C | 52.6 | n | n | n | n | n
CCN1C(=O)[C@H]2[C@@H](c3ccc(OC)cc3)N[C@]3(CCCN(Cc4ccc(Br)cc4)C3=O)[C@H]2C1=O | x | n | x | n | x | n
COc1ccc(NC(=O)/C=C/c2ccccc2[N+](=O)[O-])c(OC)c1 | n | n | n | n | n | n
CCn1c(=O)n(CC)c2cc(N3CCCC3)c(NC(=O)c3c(F)cccc3F)cc21 | n | n | n | n | 99 | n
NS(=O)(=O)c1ccc(CCNC(=O)CSc2ccc3ccccc3c2)cc1 | n | n | n | n | 99 | n
Cc1ccc(S(=O)(=O)Nc2ccc(Nc3ccccc3)cc2)cc1 | n | n | n | n | 99 | n
COC(=O)[C@]12C[C@H](CC(=O)NCCc3ccccc3OC)C(=O)N(CCc3ccc(OC)c(OC)c3)C1=C[C@H](C(C)C)O[C@@H]2C1CC1 | x | n | x | x | x | n
CCN1C(=O)CC(N2CCC(Nc3ccc(OC)cc3)CC2)C1=O (stereo not given) | n | n | n | n | 98.3 | n
SMILES | Rtt109 HAT inh | rCAG RNA binder | LANA-H2B inh | ABHD5-PLIN5 inh | ALR inh | PRMT1 FP inh
OC(c1ccccc1)(c1nc(-c2ccc(F)c(Cl)c2)cs1)C(F)(F)F (stereo not given) | x | n | x | n | x | n
Cc1cc(C)nc(NS(=O)(=O)c2ccc(NC(=O)CN3C(=O)c4ccccc4C3=O)cc2)n1 | x | n | n | x | n | n
COc1ccc(-c2noc(CN3CCN(c4ccccc4F)CC3)n2)cc1OC | n | n | n | n | 100 | n
CC(C)OC(=O)C(C)(C)Oc1ccc(C(=O)c2ccc(Cl)cc2)cc1 | n | n | 35! | n | n | n
Cc1ccc(N2C(=O)CS/C2=C(\C(Cl)=C(Cl)Cl)[N+](=O)[O-])cc1 | n | n | n | n | 98 | n
Cc1sc2nc(CN3CCCCC3)nc(Cl)c2c1C | n | n | n | n | 98.0 | n
O=C(NNC(=S)NC(=O)c1sc2ccccc2c1Cl)c1ccc(Cl)cc1 | n | n | n | n | 98 | n
